Experimental data taken from ChEMBL document CHEMBL3988442, “University of Dundee, Small-Polar-MMV Screening Library” (2021).

Target: T1, Methionyl-tRNA synthetase, putative (Leishmania donovani (strain BPK282A1)) (UniProt E9BF75)
T1 sequence (whole entry): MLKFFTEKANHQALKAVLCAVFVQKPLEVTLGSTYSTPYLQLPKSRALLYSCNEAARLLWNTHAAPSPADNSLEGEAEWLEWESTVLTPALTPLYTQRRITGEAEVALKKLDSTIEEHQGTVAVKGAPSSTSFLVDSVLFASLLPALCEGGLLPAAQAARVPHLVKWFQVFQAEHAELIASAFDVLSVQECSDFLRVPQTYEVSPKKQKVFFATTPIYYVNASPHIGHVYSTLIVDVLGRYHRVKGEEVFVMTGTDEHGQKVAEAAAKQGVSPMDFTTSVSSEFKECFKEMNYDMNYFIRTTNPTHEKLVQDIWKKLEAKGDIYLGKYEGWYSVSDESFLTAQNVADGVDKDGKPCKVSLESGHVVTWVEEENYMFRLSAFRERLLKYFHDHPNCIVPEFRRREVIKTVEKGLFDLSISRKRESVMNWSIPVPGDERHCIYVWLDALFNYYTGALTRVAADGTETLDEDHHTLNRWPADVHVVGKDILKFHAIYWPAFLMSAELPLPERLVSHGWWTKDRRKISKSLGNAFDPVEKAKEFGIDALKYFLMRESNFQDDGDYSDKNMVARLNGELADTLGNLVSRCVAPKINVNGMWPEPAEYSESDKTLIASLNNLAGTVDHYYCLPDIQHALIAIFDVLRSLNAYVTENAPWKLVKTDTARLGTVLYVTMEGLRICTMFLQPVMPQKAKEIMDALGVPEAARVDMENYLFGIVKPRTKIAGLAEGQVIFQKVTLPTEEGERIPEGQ
Test: Leishmania donovani Methionine tRNA synthetase (LdMetRS):v7. Dose response assay
Format: functional
Design: conc 80 nM, time 150 minutes

## CCc1cc(N[C@@H]2CC[C@@H](N)C2)n2nc(C)c(C)c2n1
BOTTOM 1.026617696, HILLSLOPE 1.297008069, MAX_EFFECT 52.85961872, TOP 100.0
  PXC50: 4.01
BOTTOM 3.147594101, HILLSLOPE 1.2343555, MAX_EFFECT 68.05555556, TOP 100.0
  PXC50: 4.22
BOTTOM 4.251586265, HILLSLOPE 1.063316163, MAX_EFFECT 53.69127517, TOP 100.0
  PXC50: 4.06

## Cc1ccnc(C2CN(Cc3ccc(-c4ccccc4C(=O)O)o3)C2)n1
BOTTOM 9.249913927, HILLSLOPE 1.102722508, MAX_EFFECT 60.83188908, TOP 100.0
  PXC50: 4.12
BOTTOM 9.895143899, HILLSLOPE 1.447637201, MAX_EFFECT 79.86111111, TOP 100.0
  PXC50: 4.36
BOTTOM 14.75237733, HILLSLOPE 1.939721289, MAX_EFFECT 72.48322148, TOP 100.0
  PXC50: 4.2

## Cc1nc(CN(C)C(=O)c2ccc(Cn3cnnn3)cc2)cs1
MAX_EFFECT 1.360544218
  PXC50: < 4
MAX_EFFECT 4.347826087
  PXC50: < 4
MAX_EFFECT 4.72854641
  PXC50: < 4

## Cn1ncc2c(NCCN3CCOCC3)nc(Nc3ccc(F)c(F)c3)nc21
BOTTOM 0.0547, HILLSLOPE 0.927770989, MAX_EFFECT 85.76850095, TOP 98.88350894
  PXC50: 4.86
BOTTOM -0.988495369, HILLSLOPE 1.035285925, MAX_EFFECT 73.01886792, TOP 82.1779252
  PXC50: 4.91
BOTTOM -7.338677117, HILLSLOPE 0.775594481, MAX_EFFECT 82.64840183, TOP 100.0
  PXC50: 4.76

## Cn1ncc2c(NCCO)nc(Cl)nc21
MAX_EFFECT 0.234192037
  PXC50: < 4
MAX_EFFECT 8.148148148
  PXC50: < 4
MAX_EFFECT -0.662251656
  PXC50: < 4

## OCCNc1nc(Nc2ccc(F)c(F)c2)ncc1F
BOTTOM 4.80997506, HILLSLOPE 1.016069871, MAX_EFFECT 75.05938242, TOP 103.871029
  PXC50: 4.37
BOTTOM 6.495032966, HILLSLOPE 1.205723909, MAX_EFFECT 75.53648069, TOP 100.0
  PXC50: 4.33
BOTTOM -1.721460895, HILLSLOPE 0.874564497, MAX_EFFECT 71.96261682, TOP 100.0
  PXC50: 4.5

## Cc1noc(CCNc2nc(Nc3ccc(F)c(F)c3)nc3c2cnn3C)n1
BOTTOM 2.244251311, HILLSLOPE 1.0049242, MAX_EFFECT 73.69439072, TOP 84.09605428
  PXC50: 4.84
BOTTOM 5.127321336, HILLSLOPE 1.112866852, MAX_EFFECT 63.09012876, TOP 72.94792798
  PXC50: 4.77
BOTTOM 6.005431852, HILLSLOPE 0.908019528, MAX_EFFECT 65.55819477, TOP 83.02457631
  PXC50: 4.61

## OCCNc1nc(Nc2cccc(F)c2)nc2ccsc12
BOTTOM 3.044431964, HILLSLOPE 0.890140098, MAX_EFFECT 69.62809917, TOP 98.77893837
  PXC50: 4.42
BOTTOM -0.299639933, HILLSLOPE 0.74457476, MAX_EFFECT 65.18375242, TOP 100.0
  PXC50: 4.37
BOTTOM -0.909696564, HILLSLOPE 1.048927528, MAX_EFFECT 68.28193833, TOP 78.21382142
  PXC50: 4.73

## Cn1nc(Cn2ccnc2)c2c1CN(c1nccs1)C2
BOTTOM 0.559364067, HILLSLOPE 0.919078395, MAX_EFFECT 71.42857143, TOP 99.25901822
  PXC50: 4.44
BOTTOM -1.637231388, HILLSLOPE 0.873521348, MAX_EFFECT 76.08695652, TOP 100.0
  PXC50: 4.55
BOTTOM -15.97247073, HILLSLOPE 2.274903325, MAX_EFFECT 57.26795096, TOP 100.0
  PXC50: 4.1

## Cc1cnn(CCNCc2c(C)nn(-c3ccccc3)c2C)c1
MAX_EFFECT 6.52173913
  PXC50: < 4
MAX_EFFECT 6.802721088
  PXC50: < 4
MAX_EFFECT 12.78458844
  PXC50: < 4

## Cn1ncc2c(NCCO)nc(Nc3ccncc3)nc21
MAX_EFFECT 4.449648712
  PXC50: < 4
MAX_EFFECT 5.518763797
  PXC50: < 4
MAX_EFFECT -0.37037037
  PXC50: < 4

## O=C(O)CC1COCCN1C(=O)C1(c2ccc(Cl)cc2)CCC1 (stereo not drawn)
MAX_EFFECT 1.360544218
  PXC50: < 4
MAX_EFFECT 1.449275362
  PXC50: < 4
MAX_EFFECT 4.378283713
  PXC50: < 4

## Cc1cc(NCCO)nc(Nc2ccc(F)c(F)c2)n1
BOTTOM 2.753913498, HILLSLOPE 0.759187316, MAX_EFFECT 87.41092637, TOP 100.0
  PXC50: 4.84
BOTTOM 8.051339334, HILLSLOPE 0.840494555, MAX_EFFECT 84.97854077, TOP 109.6160526
  PXC50: 4.62
BOTTOM -3.669323527, HILLSLOPE 0.810726137, MAX_EFFECT 81.68224299, TOP 99.92002792
  PXC50: 4.84

## O=C(CCc1n[nH]c2c1CCCC2)N1C[C@@H]2CC[C@H](C1)N(CC1CC1)C2
BOTTOM 12.11622841, HILLSLOPE 1.527540497, MAX_EFFECT 61.47110333, TOP 100.0
  PXC50: 4.08
BOTTOM -0.508945456, HILLSLOPE 1.017254843, MAX_EFFECT 57.14285714, TOP 100.0
  PXC50: 4.12
BOTTOM -1.441363941, HILLSLOPE 1.01121357, MAX_EFFECT 60.86956522, TOP 100.0
  PXC50: 4.2

## Cn1ncc2c(NCC3CC3)nc(Nc3ccc(F)c(F)c3)nc21
BOTTOM 0.0, HILLSLOPE 1.193695984, MAX_EFFECT 69.21119593, TOP 72.54722957
  PXC50: 5.02
BOTTOM -3.303876123, HILLSLOPE 0.978123659, MAX_EFFECT 83.23699422, TOP 90.5971187
  PXC50: 5.12
BOTTOM -7.642255371, HILLSLOPE 0.84165704, MAX_EFFECT 66.22807018, TOP 86.93864885
  PXC50: 4.93

## O=C(N1CCOCC(O)C1)C1(c2ccc(Cl)cc2)CCC1 (stereo not drawn)
MAX_EFFECT 0.0
  PXC50: < 4
MAX_EFFECT -0.875656743
  PXC50: < 4
MAX_EFFECT -1.449275362
  PXC50: < 4
